# Measured values from PubChem BioAssay (Tox21).
# Records with an inconclusive call do not appear. Where a call stands in place of a potency, no number is given. Activity calls are given as the source filed them. Unless noted, the call rests on the fitted dose curve; in most records, active means well fitted curve in the direction sought with a large enough effect in the repeat runs; inconclusive means weak or mixed curves; inactive means no such curve, though single readings can be large; an effect the other way counts as inactive or inconclusive.
# How the values were obtained:
# [1] = Human pregnane X receptor (PXR) small molecule agonists, qHTS cell viability counter screen (AID 1346977); further: nearly all actives have a fitted effect of over 50% in size; further: potency means the concentration at half of the fitted maximal effect
# Outline: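 After a 5hr pre-incubation, PXR-Luc HepG2 cells received compounds plus positive control in DMSO and were kept 24hr at 37C. Cell viability was quantified by fluorescence from CellTiter-Fluor added for the final hour.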
# [2] = Caspase-3/7 induction in HepG2 cells by small molecules, qHTS assay (AID 1346978); further: nearly all actives have a fitted effect of over 15% in size
# Outline: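 Wild-type HepG2 cells (2,000/well) were settled 5 h at 37 C, 5% CO2, then exposed to compounds in DMSO for 17 h. Caspase-3/7 activity was read by luminescence 30 min after adding Caspase-Glo 3/7 reagent at room temperature.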
# [3] = Caspase-3/7 induction in CHO-K1 cells by small molecules, qHTS assay (AID 1346980); further: nearly all actives have a fitted effect of over 15% in size
# Outline: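 Wild-type cells were seeded at 1,500 per well and settled 5 hr at 37 C, 5% CO2, then exposed to DMSO-dissolved compounds for 17 hr. Caspase-Glo 3/7 reagent was added, and luminescence was read after 30min at room temperature.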
# [4] = Caspase-3/7 induction in HepG2 cells by small molecules, qHTS cell viability counter screen (AID 1346981); further: nearly all actives have a fitted effect of over 30% in size; further: potency means the concentration at half of the fitted maximal effect
# Outline: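 In this quantitative HTS counter screen, compounds delivered in DMSO were left on unmodified HepG2 cells for 16 hr at 37 C. Viability was then determined fluorometrically with CellTiter-Fluor, in parallel with caspase-3/7 induction in the same wells.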
# [5] = target: Nuclear receptor subfamily 1 group I member 2 (Homo sapiens) (UniProt O75469); test: Human pregnane X receptor (PXR) small molecule agonists, qHTS assay (AID 1346982); further: nearly all actives have a fitted effect of over 35% in size; further: potency means the concentration at half of the fitted maximal effect
# Chain of Nuclear receptor subfamily 1 group I member 2 (Homo sapiens) (O75469 whole entry, looked up): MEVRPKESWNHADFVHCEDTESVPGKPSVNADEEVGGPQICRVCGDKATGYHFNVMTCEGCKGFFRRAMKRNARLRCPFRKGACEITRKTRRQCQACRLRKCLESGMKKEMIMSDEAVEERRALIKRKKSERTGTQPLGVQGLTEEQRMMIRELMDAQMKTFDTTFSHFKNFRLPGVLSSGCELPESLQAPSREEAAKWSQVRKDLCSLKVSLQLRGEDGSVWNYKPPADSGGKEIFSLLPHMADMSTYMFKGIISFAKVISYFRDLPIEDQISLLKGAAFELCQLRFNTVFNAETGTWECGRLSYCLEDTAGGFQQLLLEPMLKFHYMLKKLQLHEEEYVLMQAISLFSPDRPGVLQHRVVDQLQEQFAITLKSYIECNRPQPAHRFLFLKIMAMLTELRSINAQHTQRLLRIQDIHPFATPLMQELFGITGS
# Outline: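 Reporter HepG2 cells expressing PXR-Luc are cultured in charcoal-stripped FBS (5%), treated with compounds for 24 hr at 37 C, and assayed by ONE-Glo luminescence after 30 min at room temperature.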
# [6] = target: Acetylcholinesterase (Homo sapiens) (UniProt P22303); test: Acetylcholinesterase (AChE) small molecule antagonists: enzyme-based qHTS assay with human liver microsomes (AID 1347399; calls by dose curve; further: nearly all actives have a fitted effect of over 60% in size; further: potency means the concentration at half of the fitted maximal effect); details: Potency: qHTS inhibition
# Chain of Acetylcholinesterase (Homo sapiens) (P22303 whole entry, looked up): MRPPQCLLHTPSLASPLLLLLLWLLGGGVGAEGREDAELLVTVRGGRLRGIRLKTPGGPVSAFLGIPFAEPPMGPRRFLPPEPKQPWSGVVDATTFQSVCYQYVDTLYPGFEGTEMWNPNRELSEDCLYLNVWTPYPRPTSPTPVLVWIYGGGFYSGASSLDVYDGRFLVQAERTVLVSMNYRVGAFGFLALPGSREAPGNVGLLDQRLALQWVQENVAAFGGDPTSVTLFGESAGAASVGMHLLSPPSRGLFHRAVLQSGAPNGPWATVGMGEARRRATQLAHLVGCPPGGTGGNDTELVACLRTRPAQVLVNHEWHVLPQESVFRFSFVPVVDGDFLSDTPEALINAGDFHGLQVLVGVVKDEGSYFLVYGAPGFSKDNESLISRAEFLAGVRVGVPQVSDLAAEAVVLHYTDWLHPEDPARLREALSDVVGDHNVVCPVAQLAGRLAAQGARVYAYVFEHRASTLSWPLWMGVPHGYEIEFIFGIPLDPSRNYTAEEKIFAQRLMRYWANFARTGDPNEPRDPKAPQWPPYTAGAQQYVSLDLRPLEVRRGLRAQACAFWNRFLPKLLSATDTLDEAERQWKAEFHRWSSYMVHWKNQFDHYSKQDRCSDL
# Outline: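 Recombinant human AChE (50 mU/mL in the enzyme mix) and human liver microsomes (0.25 mg/mL final) were preincubated with compound and NADPH (0.25 mg/mL final) for 30 min at 37 C. Acetylthiocholine/DTNB was then added; thiocholine was read colorimetrically after 10 min at room temperature.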
# [7] = target: Cytochrome P450 2D6 (Homo sapiens) (UniProt P10635); test: Cytochrome P450 Family 2 Subfamily D Member 6 (CYP2D6) small molecule antagonists: luciferase reporter qHTS assay (AID 1671196); further: nearly all actives have a fitted effect of over 50% in size; further: potency means the concentration at half of the fitted maximal effect
# Chain of Cytochrome P450 2D6 (Homo sapiens) (P10635 whole entry, looked up): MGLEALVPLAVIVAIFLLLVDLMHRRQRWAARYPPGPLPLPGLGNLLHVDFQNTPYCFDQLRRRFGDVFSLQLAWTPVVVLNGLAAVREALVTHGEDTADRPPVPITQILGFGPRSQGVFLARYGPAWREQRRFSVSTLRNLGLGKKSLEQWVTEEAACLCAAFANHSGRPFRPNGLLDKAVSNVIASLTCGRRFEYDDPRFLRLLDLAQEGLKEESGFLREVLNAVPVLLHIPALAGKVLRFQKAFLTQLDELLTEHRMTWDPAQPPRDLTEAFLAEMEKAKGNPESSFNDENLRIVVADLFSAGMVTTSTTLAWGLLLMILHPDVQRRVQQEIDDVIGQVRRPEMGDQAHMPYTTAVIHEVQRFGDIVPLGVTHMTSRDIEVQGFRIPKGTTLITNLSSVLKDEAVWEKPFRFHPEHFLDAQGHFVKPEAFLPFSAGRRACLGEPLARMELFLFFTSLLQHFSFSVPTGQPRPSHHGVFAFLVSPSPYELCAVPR
# Outline: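 Test chemicals meet CYP2D6 plus proluciferin substrate (10 min, RT); NADPH regenerating solution then drives turnover for 1 h. Detection reagent halts the reaction; luminescence measured after 20 min.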
# [8] = target: Cytochrome P450 2C19 (Homo sapiens) (UniProt P33261); test: Cytochrome P450 Family 2 Subfamily C Member 19 (CYP2C19) small molecule antagonists: luciferase reporter qHTS assay (AID 1671197); further: nearly all actives have a fitted effect of over 65% in size; further: potency means the concentration at half of the fitted maximal effect
# Chain of Cytochrome P450 2C19 (Homo sapiens) (P33261 whole entry, looked up): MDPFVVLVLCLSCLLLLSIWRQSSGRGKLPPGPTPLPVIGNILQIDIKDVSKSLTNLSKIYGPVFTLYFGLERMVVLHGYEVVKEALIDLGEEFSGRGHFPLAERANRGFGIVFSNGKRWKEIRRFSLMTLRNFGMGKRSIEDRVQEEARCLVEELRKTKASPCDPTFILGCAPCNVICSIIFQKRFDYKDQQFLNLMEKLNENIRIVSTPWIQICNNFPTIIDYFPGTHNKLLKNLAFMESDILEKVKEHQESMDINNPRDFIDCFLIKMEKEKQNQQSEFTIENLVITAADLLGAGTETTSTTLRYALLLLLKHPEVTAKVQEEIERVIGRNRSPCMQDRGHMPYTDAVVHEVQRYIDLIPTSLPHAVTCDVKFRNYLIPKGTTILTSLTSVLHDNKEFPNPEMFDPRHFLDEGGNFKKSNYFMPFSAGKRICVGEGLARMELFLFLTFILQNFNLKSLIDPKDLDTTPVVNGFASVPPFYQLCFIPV
# Outline: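 P450-Glo CYP2C19 screening system; proluciferin substrate; DMSO compound stocks; 10 min RT preincubation; NADPH regeneration, 1 h at 37C; luciferin detection reagent, 20 min RT; luminescence as RLU.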
# [9] = target: Cytochrome P450 2C9 (Homo sapiens) (UniProt P11712); test: Cytochrome P450 Family 2 Subfamily C Member 9 (CYP2C9) small molecule antagonists: luciferase reporter qHTS assay (AID 1671198); further: nearly all actives have a fitted effect of over 50% in size; further: potency means the concentration at half of the fitted maximal effect
# Chain of Cytochrome P450 2C9 (Homo sapiens) (P11712 whole entry, looked up): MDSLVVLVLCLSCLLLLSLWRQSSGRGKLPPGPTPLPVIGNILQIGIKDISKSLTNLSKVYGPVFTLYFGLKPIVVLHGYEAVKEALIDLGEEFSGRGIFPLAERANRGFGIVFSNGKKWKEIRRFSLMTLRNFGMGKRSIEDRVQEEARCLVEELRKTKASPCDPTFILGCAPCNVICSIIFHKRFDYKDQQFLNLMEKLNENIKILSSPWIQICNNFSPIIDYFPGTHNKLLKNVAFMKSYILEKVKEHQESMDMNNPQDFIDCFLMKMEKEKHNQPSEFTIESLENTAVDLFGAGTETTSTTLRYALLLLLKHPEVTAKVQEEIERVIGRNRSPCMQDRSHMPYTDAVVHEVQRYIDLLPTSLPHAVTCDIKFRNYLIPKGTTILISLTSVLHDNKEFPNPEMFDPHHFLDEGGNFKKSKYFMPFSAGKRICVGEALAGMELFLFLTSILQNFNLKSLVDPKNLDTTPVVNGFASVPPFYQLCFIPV
# Outline: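 CYP2C9 activity was measured with a P450-Glo proluciferin substrate. Enzyme–substrate mix was held with compound for 10 min at room temperature, then NADPH regeneration solution was added for 1 h at 37C. Luciferin product was read as luminescence.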
# [10] = target: Cytochrome P450 1A2 (Homo sapiens) (UniProt P05177); test: Cytochrome P450 Family 1 Subfamily A Member 2 (CYP1A2) small molecule antagonists: luciferase reporter qHTS assay (AID 1671199); further: nearly all actives have a fitted effect of over 50% in size; further: potency means the concentration at half of the fitted maximal effect
# Chain of Cytochrome P450 1A2 (Homo sapiens) (P05177 whole entry, looked up): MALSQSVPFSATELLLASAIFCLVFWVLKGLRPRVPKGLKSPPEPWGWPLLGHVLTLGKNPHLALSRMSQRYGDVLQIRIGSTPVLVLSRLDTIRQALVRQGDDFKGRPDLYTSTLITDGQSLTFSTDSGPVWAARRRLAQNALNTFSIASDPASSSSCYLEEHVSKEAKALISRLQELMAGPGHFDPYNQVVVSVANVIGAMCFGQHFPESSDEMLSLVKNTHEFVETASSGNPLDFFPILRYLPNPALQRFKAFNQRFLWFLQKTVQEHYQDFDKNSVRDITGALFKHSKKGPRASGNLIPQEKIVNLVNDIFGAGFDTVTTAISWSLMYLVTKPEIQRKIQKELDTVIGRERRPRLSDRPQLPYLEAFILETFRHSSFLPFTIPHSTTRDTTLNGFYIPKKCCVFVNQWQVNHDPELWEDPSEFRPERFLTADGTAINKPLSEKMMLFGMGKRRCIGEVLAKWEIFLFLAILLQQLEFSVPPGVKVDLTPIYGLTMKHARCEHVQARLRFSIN
# Outline: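 Steps: enzyme-substrate mix dispensed; test compounds and furafylline control pinned in; 10 min room temperature; NADPH regeneration solution added, 1 h; reaction stopped with luciferin detection reagent; luminescence read after 20 min.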
# [11] = target: Voltage-gated inwardly rectifying potassium channel KCNH2 (Homo sapiens) (UniProt Q12809); test: Human Ether-a-go-go-Related Gene (hERG) channel small molecule antagonists: fluorescence cell-based qHTS assay (AID 1671200)
# Chain of Voltage-gated inwardly rectifying potassium channel KCNH2 (Homo sapiens) (Q12809 whole entry, looked up): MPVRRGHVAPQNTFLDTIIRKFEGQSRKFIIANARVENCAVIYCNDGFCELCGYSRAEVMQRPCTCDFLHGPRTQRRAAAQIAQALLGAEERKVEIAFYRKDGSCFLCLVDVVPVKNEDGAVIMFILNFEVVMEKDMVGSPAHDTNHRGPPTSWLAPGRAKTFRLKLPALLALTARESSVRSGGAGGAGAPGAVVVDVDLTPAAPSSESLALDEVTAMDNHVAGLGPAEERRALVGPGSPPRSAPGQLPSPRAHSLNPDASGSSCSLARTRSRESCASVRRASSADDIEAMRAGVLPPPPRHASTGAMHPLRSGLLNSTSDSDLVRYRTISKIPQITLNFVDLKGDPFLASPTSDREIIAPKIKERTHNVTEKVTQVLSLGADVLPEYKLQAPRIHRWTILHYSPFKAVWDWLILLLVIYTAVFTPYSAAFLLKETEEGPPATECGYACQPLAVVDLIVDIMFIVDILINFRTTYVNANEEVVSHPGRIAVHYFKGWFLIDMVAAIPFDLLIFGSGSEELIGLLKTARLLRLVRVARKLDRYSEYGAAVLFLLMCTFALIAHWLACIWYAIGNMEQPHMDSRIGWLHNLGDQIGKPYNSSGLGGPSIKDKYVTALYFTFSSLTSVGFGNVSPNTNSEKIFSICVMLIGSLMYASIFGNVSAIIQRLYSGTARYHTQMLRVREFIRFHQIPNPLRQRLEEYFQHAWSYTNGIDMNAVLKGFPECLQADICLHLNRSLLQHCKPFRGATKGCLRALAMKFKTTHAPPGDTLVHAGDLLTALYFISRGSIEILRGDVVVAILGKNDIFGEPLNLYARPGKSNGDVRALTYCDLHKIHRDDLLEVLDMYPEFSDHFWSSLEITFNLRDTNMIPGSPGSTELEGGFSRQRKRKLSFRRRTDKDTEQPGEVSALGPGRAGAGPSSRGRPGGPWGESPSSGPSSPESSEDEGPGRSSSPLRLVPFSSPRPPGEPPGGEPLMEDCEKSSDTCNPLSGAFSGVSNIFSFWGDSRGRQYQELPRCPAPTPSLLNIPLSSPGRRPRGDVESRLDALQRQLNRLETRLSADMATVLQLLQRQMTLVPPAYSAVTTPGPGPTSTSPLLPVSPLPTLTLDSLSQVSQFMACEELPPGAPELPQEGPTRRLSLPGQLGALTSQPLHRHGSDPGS
# Outline: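 Cell line hERG-U2OS; dye FluxOR II, 1 h RT dark; Tl+ stimulus; ex 480/em 540 nm, read each second for 2 min.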
# [12] = target: Acetylcholinesterase (Homo sapiens) (UniProt P22303); test: Acetylcholinesterase (AChE) small molecule antagonists: colormetric cell-based qHTS assay (AID 1347395; calls by dose curve; further: nearly all actives have a fitted effect of over 30% in size; further: potency means the concentration at half of the fitted maximal effect)
# Outline: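 In this cell-based qHTS, attached SH-SY5Y cells were treated with test chemicals for 30 min, after which acetylthiocholine hydrolysis was followed by DTNB colour development over 90 min at 37 C.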
# [13] = target: Acetylcholinesterase (Homo sapiens) (UniProt P22303); test: Acetylcholinesterase (AChE) small molecule antagonists: enzyme-based qHTS assay (AID 1347397; calls by dose curve; further: nearly all actives have a fitted effect of over 55% in size; further: potency means the concentration at half of the fitted maximal effect); details: Potency: AChE enzyme activity inhibition
# Outline: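 Tox21 library chemicals are tested in qHTS format against recombinant human AChE. The enzyme, dispensed at 50 mU/mL, sits with compound for 30 min at room temperature. A DTNB–acetylthiocholine cocktail follows, and colour is read after 10 min.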
# [14] = target: Acetylcholinesterase (Homo sapiens) (UniProt P22303); test: Acetylcholinesterase (AChE) small molecule antagonists: fluorescence cell-based qHTS assay (AID 1347398; calls by dose curve; further: nearly all actives have a fitted effect of over 50% in size; further: potency means the concentration at half of the fitted maximal effect); details: Potency: AChE activity
# Outline: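 Cellular AChE inhibition: SH-SY5Y cells treated with test chemical for 30 min at 37 C, then acetylthiocholine hydrolysis followed over 40 min at room temperature via thiocholine-reactive Thiolite Green fluorescence (490/520 nm).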
# [15] = target: Cytochrome P450 3A4 (Homo sapiens) (UniProt P08684); test: Cytochrome P450 Family 3 Subfamily A Member 4 (CYP3A4) small molecule antagonists: luciferase reporter qHTS assay (AID 1671201); further: nearly all actives have a fitted effect of over 50% in size; further: potency means the concentration at half of the fitted maximal effect
# Chain of Cytochrome P450 3A4 (Homo sapiens) (P08684 whole entry, looked up): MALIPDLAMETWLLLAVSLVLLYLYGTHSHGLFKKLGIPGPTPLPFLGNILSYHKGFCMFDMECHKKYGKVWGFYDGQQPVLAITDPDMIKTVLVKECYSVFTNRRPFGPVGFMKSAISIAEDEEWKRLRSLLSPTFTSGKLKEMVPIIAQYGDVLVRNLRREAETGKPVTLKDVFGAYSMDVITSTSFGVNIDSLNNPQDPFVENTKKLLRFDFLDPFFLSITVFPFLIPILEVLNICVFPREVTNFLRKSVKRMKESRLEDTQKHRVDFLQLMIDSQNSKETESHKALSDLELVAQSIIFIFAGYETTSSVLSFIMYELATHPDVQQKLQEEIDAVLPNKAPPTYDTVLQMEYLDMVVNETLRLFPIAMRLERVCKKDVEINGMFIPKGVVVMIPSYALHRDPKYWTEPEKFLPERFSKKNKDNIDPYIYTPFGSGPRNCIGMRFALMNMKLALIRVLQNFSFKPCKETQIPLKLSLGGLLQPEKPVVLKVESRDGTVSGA
# Outline: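 Room-temperature assay throughout: 10 min compound–enzyme/substrate preincubation, 1 h reaction after NADPH regeneration solution, 20 min detection. Luciferin formed from proluciferin substrate is quantified by luminescence.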
# [16] = Caspase-3/7 induction in CHO-K1 cells by small molecules, qHTS cell viability counter screen (AID 1346979); further: nearly all actives have a fitted effect of over 35% in size
# Outline: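 Multiplexed with Caspase-Glo 3/7 in CHO-K1 cells, this counter screen added CellTiter-Fluor after 16hr of compound exposure and recorded fluorescence 1hr later.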
Compound,Potency [1],Potency [2],Potency [3],Potency [4],Potency [5],Potency [6],Potency [7],Potency [8],Potency [9],Potency [10],Potency [11],Potency [12],Potency [13],Potency [14],Potency [15],Potency [16]
COP(=O)(OC)O/C(=C\Cl)c1cc(Cl)c(Cl)cc1Cl,inactive,inactive,inactive,inactive,54.5 µM (active),inactive,79.6 µM (active),5.03 µM (active),44.8 µM (active),1.42 µM (active),inactive,–,–,–,–,–
CC(=O)C(Cl)C(=O)N(C)C (stereo not given),inactive,inactive,inactive,inactive,–,inactive,–,inactive,inactive,inactive,inactive,inactive,inactive,inactive,inactive,–
COP(=S)(OC)Oc1nc(Cl)c(Cl)cc1Cl,inactive,inactive,inactive,inactive,inactive,inactive,inactive,79.6 µM (active),25.2 µM (active),44.8 µM (active),inactive,inactive,inactive,inactive,11.2 µM (active),–
CCCCC/C=C\C/C=C\C/C=C\C/C=C\CCCC(=O)NCC(=O)O,inactive,inactive,–,inactive,inactive,inactive,15.5 µM (active),inactive,13.8 µM (active),inactive,inactive,inactive,–,inactive,inactive,–
COP(=S)(OC)Oc1ccc([N+](=O)[O-])c(C)c1,inactive,inactive,inactive,inactive,inactive,inactive,25.2 µM (active),0.399 µM (active),7.1 µM (active),1.12 µM (active),inactive,35.6 µM (active),inactive,50.2 µM (active),7.1 µM (active),–
CCC[CH2][Sn]([CH2]CCC)([O]C(C)=O)[O]C(C)=O,27.6 µM (active),inactive,inactive,49 µM (active),7.77 µM (active),inactive,–,inactive,inactive,inactive,inactive,inactive,inactive,inactive,inactive,–
CCOC(=O)CCN(SN(C)C(=O)Oc1cccc2c1OC(C)(C)C2)C(C)C,inactive,inactive,inactive,inactive,–,0.796 µM (active),–,17.8 µM (active),12.6 µM (active),22.4 µM (active),–,0.252 µM (active),0.1 µM (active),0.1 µM (active),10 µM (active),–
Oc1cc(Cl)c(Cl)c(Cl)c1Cl,29.9 µM (active),inactive,inactive,–,33.6 µM (active),inactive,–,inactive,–,27.6 µM (active),inactive,inactive,inactive,inactive,inactive,–
CN(C)CCc1c[nH]c2ccccc12,–,inactive,inactive,inactive,inactive,inactive,39.6 µM (active),inactive,inactive,inactive,inactive,inactive,inactive,inactive,inactive,inactive
